Measured values from PubChem BioAssay.
The source made the active and inactive calls. Unless noted, the rule behind the calls is not given here.

Experiments:
[1] = system: Wnt5a (protein binding on small-molecule microarray); experiment: Wnt5a binders on small-molecule microarray, primary screen, biophysical, 635/667 nm fluorescence (AID 1142); details: 635 nm fluorescence, higher = more signal;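 note: fluorescence read at 667 nm with signal to noise per printed feature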
[2] = cell viability in Huh7 cells, primary screen, cytotoxicity control for HCV replication inhibitor project, CellTiter-Glo luminescence, basal, 48 h (AID 1143); details: Huh7 HCV replicon, higher = more signal, called active from +8 up or from −8 down;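 note: Huh7 hepatoma cells carrying a hepatitis C replication reporter with no stimulus; test concentration not given here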
[3] = P. aeruginosa biofilm formation inhibitors, primary screen, PAO1 strain, BacTiter-Glo luminescence, LB-PBS (AID 1144); details: 12 h, higher = more signal
[4] = CREB reporter modulators without forskolin, primary screen, cell-based, PC12, CRE-LacZ reporter, unstimulated (AID 1145); details: no forskolin, luminescence, 4.5 h, higher = more signal, called active from +8 up or from −8 down
[5] = CREB reporter modulators under forskolin, primary screen, cell-based, PC12, CRE-LacZ reporter, forskolin-stimulated (AID 1146); details: luminescence, 4.5 h, higher = more signal, called active from +8 up or from −8 down;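 note: PC12 cells with 6xCRE LacZ reporter stimulated by forskolin 10 µM; beta-galactosidase reporter signal reflecting CREB driven transcription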
[6] = biological target: Streptavidin (Streptomyces avidinii) (UniProt P22629); experiment: streptavidin binders on small-molecule microarray, primary screen, artefact control for SMM compound annotation, biophysical, 635/667 nm fluorescence (AID 1147); details: streptavidin binding, higher = more signal;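 note: signal reflects streptavidin binding to arrayed compounds as a control protein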
Chain of Streptavidin (Streptomyces avidinii) (P22629 whole entry, looked up): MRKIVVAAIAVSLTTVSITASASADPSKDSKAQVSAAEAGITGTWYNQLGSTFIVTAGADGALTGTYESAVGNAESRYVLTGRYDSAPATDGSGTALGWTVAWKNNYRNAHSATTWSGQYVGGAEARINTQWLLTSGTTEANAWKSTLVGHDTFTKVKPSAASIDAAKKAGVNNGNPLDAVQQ

[7] = small-molecule binders of probe aInhba, primary screen, biochemical, small-molecule microarray, 635/667 nm fluorescence (AID 1148); details: higher = more signal;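 note: score merges 667nm spot fluorescence with signal-to-noise for antibody binding to printed compounds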
[8] = biological target: Torsin-1A (Homo sapiens) (UniProt O14656); experiment: torsin A binders from cell lysate, primary screen, small-molecule microarray, wild-type, 635/667 nm (AID 1149); details: COS7 hTOR1A-WT lysate, 635 nm fluorescence, higher = more signal
Chain of Torsin-1A (Homo sapiens) (O14656 whole entry, looked up): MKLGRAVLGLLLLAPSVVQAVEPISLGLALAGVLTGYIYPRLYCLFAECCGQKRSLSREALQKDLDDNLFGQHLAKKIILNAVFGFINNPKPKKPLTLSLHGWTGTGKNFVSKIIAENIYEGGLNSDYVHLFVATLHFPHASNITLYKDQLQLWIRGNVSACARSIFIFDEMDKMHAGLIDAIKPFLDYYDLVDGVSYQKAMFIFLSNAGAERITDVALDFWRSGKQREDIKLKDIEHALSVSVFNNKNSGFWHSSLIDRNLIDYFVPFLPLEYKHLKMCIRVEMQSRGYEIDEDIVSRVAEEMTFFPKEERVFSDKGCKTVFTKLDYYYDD

[9] = biological target: Torsin-1A (Homo sapiens) (UniProt O14656); experiment: small-molecule binders of mutant TOR1A in lysate, primary screen, cell lysate, small-molecule microarray, COS7 lysate, 635/667 nm fluorescence (AID 1150); details: COS7 hTOR1A mutant lysate, 635 nm fluorescence, higher = more signal;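 note: score pools 667 nm emission and signal to noise measuring lysate protein binding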
[10] = system: Sonic hedgehog protein (Shh); experiment: small-molecule binders of Shh protein, primary screen, biochemical, small-molecule microarray, 635/667 nm fluorescence (AID 1151); details: small-molecule microarray binding, 635 nm fluorescence; higher = more signal;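 note: Shh protein binding to compounds spotted on small-molecule microarray slides; score combines spot fluorescence intensity with signal-to-noise across triplicate slides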
[11] = E. coli DRC41 culture turbidity changes, primary screen, E. coli filamentation inducer project, strain DRC41, OD650, 48 h (AID 1152);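 note: E. coli MC1000 strain DRC41 lacking acrAB efflux pump and sulA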; details: E. coli DRC41 (acrAB sulA), higher = more signal, called active from +8 up or from −8 down
[12] = small-molecule binders of probe aLefty1, primary screen, biochemical, small-molecule microarray, 635/667 nm fluorescence (AID 1153); details: higher = more signal;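 note: score merges spot fluorescence with signal-to-noise ratio from the scanned slide images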
[13] = PSAC antagonists in infected red cells, primary screen, cell-based, P. falciparum Indochina, OD700, 1 h (AID 1154); details: P. falciparum Indochina infected RBC osmotic lysis, higher = more signal, called active from +8 up or from −8 down
[14] = PSAC antagonists in infected red cells, primary screen, cell-based, P. falciparum Indochina, OD700, 2 h (AID 1155);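 note: lysis reports solute entry through the parasite surface anion channel PSAC; channel blockers reduce lysis of infected cells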; details: P. falciparum Indochina infected erythrocytes, osmotic lysis OD700; higher = more signal, called active from +8 up or from −8 down
[15] = osmotic lysis modulators in infected erythrocytes, primary screen, PSAC antagonist project, cell-based, P. falciparum Indochina, OD700, 3 h (AID 1156); details: higher = more signal, called active from +8 up or from −8 down
[16] = PSAC antagonists in infected red cells, primary screen, cell-based, P. falciparum Indochina, OD700, 18 h (AID 1157); details: P. falciparum Indochina infected erythrocytes, osmotic lysis OD700, 18 h; higher = more signal, called active from +8 up or from −8 down
[17] = modulators of S6 phosphorylation in cells, primary screen, cell-based, A549, cytoblot, luminescence, serum-stimulated (AID 1158); details: A549 phospho-S6 cytoblot, 5 h, higher = more signal;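 note: serum-stimulated A549 lung adenocarcinoma cells; signal is phosphorylated S6 detected by cytoblot immunostaining with HRP secondary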
[18] = biological target: NADPH oxidase 2 (Homo sapiens) (UniProt P04839); experiment: NOX2-dependent H2O2 signal modulators, primary screen, NOX inhibitor project, cell-based, HEK293-NOX2, PMA-stimulated, Amplex Red fluorescence (AID 1159); details: 45 min, higher = more signal, called active from +8 up or from −8 down; note: test concentration not given here
Chain of NADPH oxidase 2 (Homo sapiens) (P04839 whole entry, looked up): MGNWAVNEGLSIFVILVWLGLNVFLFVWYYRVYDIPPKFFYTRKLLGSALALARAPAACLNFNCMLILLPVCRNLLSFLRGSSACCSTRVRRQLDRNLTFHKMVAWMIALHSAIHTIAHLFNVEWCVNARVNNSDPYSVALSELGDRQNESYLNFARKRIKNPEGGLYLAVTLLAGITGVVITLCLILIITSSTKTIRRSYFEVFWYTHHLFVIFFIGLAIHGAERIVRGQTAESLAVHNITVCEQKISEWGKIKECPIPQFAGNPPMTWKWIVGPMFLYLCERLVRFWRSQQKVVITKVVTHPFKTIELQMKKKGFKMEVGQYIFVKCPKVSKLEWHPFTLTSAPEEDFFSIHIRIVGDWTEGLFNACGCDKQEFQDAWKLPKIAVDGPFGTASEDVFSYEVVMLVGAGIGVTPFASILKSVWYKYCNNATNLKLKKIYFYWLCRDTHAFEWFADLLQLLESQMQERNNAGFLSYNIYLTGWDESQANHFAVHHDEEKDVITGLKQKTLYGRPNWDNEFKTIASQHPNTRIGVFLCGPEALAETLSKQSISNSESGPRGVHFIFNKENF

[19] = biological target: NADPH oxidase 4 (Homo sapiens) (UniProt Q9NPH5); experiment: NOX4-dependent H2O2 signal modulators, primary screen, NOX inhibitor project, cell-based, HEK293-NOX4, tetracycline-induced, Amplex Red fluorescence (AID 1160); details: 45 min, higher = more signal, called active from +8 up or from −8 down
Chain of NADPH oxidase 4 (Homo sapiens) (Q9NPH5 whole entry, looked up): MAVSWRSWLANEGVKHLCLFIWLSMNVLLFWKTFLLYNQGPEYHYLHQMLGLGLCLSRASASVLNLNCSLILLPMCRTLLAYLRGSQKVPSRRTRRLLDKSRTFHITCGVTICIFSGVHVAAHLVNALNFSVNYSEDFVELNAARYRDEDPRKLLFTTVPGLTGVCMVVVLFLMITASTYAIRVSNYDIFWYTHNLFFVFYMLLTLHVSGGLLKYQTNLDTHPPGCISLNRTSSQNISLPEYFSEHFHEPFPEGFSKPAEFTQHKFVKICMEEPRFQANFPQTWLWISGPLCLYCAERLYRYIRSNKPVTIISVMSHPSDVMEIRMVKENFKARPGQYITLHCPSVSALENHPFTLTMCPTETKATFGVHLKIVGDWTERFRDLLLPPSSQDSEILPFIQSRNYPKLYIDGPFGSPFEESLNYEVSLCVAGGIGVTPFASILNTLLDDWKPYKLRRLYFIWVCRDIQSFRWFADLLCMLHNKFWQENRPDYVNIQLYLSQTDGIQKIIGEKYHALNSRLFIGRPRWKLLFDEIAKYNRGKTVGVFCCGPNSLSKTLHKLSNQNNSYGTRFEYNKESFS

[20] = biological target: NADPH oxidase 5 (Homo sapiens) (UniProt Q96PH1); experiment: NOX5-dependent H2O2 signal modulators, primary screen, NOX inhibitor project, cell-based, HEK293-NOX5, Amplex Red fluorescence (AID 1161); details: HEK293-NOX5, ionomycin, 45 min, higher = more signal
Chain of NADPH oxidase 5 (Homo sapiens) (Q96PH1 whole entry, looked up): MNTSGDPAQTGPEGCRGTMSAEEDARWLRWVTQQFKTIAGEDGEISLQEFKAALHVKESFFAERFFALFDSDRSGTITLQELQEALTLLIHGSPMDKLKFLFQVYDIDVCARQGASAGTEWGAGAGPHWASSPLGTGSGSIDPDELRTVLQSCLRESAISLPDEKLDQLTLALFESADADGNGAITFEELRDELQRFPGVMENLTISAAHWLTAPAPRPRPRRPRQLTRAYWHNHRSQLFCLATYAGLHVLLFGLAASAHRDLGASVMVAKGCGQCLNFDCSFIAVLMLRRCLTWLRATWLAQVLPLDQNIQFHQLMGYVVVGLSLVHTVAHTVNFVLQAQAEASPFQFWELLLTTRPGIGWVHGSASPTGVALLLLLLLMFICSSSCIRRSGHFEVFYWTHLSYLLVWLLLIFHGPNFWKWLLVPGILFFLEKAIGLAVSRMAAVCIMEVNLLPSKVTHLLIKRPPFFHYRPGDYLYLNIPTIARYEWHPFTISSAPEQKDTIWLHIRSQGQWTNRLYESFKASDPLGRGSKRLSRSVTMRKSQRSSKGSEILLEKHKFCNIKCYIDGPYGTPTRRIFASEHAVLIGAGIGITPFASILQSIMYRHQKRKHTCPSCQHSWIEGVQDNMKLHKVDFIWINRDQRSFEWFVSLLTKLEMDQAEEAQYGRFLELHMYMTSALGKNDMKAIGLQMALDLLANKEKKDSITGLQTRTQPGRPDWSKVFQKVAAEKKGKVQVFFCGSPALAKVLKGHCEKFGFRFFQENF

## CCCC=C(CCC)[C@@H](NC(=O)c1ccc(C(F)(F)F)cc1)c1ccccc1
[1]
  composite z-score: -0.191
[2]
  z-score: -3.91 (inactive)
[3]
  z-score: -0.383 (inactive)
[4]
  z-score: 0.962 (inactive)
[5]
  z-score: -0.0536 (inactive)
[6]
  composite z-score: 0.233
[7]
  composite z-score: 0.208
[8]
  composite z-score: 0.518
[9]
  composite z-score: 0.199
[10]
  composite z-score: -0.634
[11]
  z-score: -1.25 (inactive)
[12]
  composite z-score: 0.718
[13]
  z-score: 0.666 (inactive)
[14]
  z-score: -0.96 (inactive)
[15]
  z-score: 0.394 (inactive)
[16]
  z-score: -1.05 (inactive)
[17]
  z-score: 1.47
[18]
  z-score: -3.96 (inactive)
[19]
  z-score: -3.71 (inactive)
[20]
  z-score: -3.65

## COCCOC(=O)N1C(=O)[C@@]2(c3cc(C#CCCO)ccc31)[C@H](c1ccc(O)cc1)N1[C@H](c3ccccc3)[C@H](c3ccccc3)OC(=O)[C@H]1[C@@H]2C(=O)Nc1nc2ccccc2s1
[1]
  composite z-score: 0.607
[2]
  z-score: -2.49 (inactive)
[3]
  z-score: -1.24 (inactive)
[4]
  z-score: -1.7 (inactive)
[5]
  z-score: -0.0062 (inactive)
[6]
  composite z-score: 0.996
[7]
  composite z-score: -0.0062
[8]
  composite z-score: -0.0624
[9]
  composite z-score: 0.236
[10]
  composite z-score: 2.03
[11]
  z-score: 1.45 (inactive)
[12]
  composite z-score: 0.345
[13]
  z-score: 2.22 (inactive)
[14]
  z-score: 1.59 (inactive)
[15]
  z-score: 0.577 (inactive)
[16]
  z-score: 1.73 (inactive)
[17]
  z-score: 0.897
[18]
  z-score: 0.928 (inactive)
[19]
  z-score: -0.161 (inactive)
[20]
  z-score: 1.21

## COCCCNC(=O)[C@@]1(c2ccc([N+](=O)[O-])cc2)CC(=O)N(C2CCCCC2)[C@@H]1c1ccc(CO)cc1
[1]
  composite z-score: -0.155
[2]
  z-score: -1.72 (inactive)
[3]
  z-score: 0.0997 (inactive)
[4]
  z-score: -0.269 (inactive)
[5]
  z-score: 0.207 (inactive)
[6]
  composite z-score: -0.826
[7]
  composite z-score: -0.417
[8]
  composite z-score: 0.661
[9]
  composite z-score: -0.699
[10]
  composite z-score: -0.256
[11]
  z-score: 0.857 (inactive)
[12]
  composite z-score: -0.602
[13]
  z-score: 1.93 (inactive)
[14]
  z-score: 0.349 (inactive)
[15]
  z-score: 1.76 (inactive)
[16]
  z-score: 0.499 (inactive)
[17]
  z-score: -0.203
[18]
  z-score: 0.929 (inactive)
[19]
  z-score: 0.721 (inactive)
[20]
  z-score: 0.537

## [N-]=[N+]=NCc1ccccc1C[C@@]1(C(=O)O)N=C(c2ccc(OCCCO)cc2)O[C@@H]1c1ccccc1N=[N+]=[N-]
[1]
  composite z-score: -0.0964
[2]
  z-score: -2.2 (inactive)
[3]
  z-score: -0.439 (inactive)
[4]
  z-score: 0.488 (inactive)
[5]
  z-score: 0.142 (inactive)
[6]
  composite z-score: 0.312
[7]
  composite z-score: 0.0073
[8]
  composite z-score: 0.0819
[9]
  composite z-score: 0.0245
[10]
  composite z-score: -0.165
[11]
  z-score: 0.051 (inactive)
[12]
  composite z-score: 0.337
[13]
  z-score: 30.3 (active)
[14]
  z-score: 24.4 (active)
[15]
  z-score: 1.44 (inactive)
[16]
  z-score: 5.12 (inactive)
[17]
  z-score: -0.272
[18]
  z-score: -0.0613 (inactive)
[19]
  z-score: 1.21 (inactive)
[20]
  z-score: 0.819

## C=CC[C@@]1(C(=O)NCC(O)CO)N=C(c2ccc(OCCCO)cc2)O[C@@H]1c1ccccc1CN=[N+]=[N-] (stereo not given in full)
[1]
  composite z-score: -0.233
[2]
  z-score: -1.74 (inactive)
[3]
  z-score: -0.427 (inactive)
[4]
  z-score: -0.459 (inactive)
[5]
  z-score: -0.783 (inactive)
[6]
  composite z-score: 0.0285
[7]
  composite z-score: 0.0705
[8]
  composite z-score: 1.09
[9]
  composite z-score: 2.13
[10]
  composite z-score: -0.364
[11]
  z-score: 1.39 (inactive)
[12]
  composite z-score: 0.129
[13]
  z-score: 24.9 (active)
[14]
  z-score: 9.51 (active)
[15]
  z-score: 1.99 (inactive)
[16]
  z-score: 1.25 (inactive)
[17]
  z-score: 0.281
[18]
  z-score: -0.424 (inactive)
[19]
  z-score: 0.495 (inactive)
[20]
  z-score: -0.927

## COC(=O)[C@@]1(Cc2ccccc2CN=[N+]=[N-])N=C(c2ccc(OCCCO)cc2)O[C@H]1c1ccccc1N=[N+]=[N-]
[1]
  composite z-score: 0.54
[2]
  z-score: -3.9 (inactive)
[3]
  z-score: -0.174 (inactive)
[4]
  z-score: 2.28 (inactive)
[5]
  z-score: -0.505 (inactive)
[6]
  composite z-score: -0.104
[7]
  composite z-score: -0.0645
[8]
  composite z-score: -1.42
[9]
  composite z-score: -0.855
[10]
  composite z-score: 1.77
[11]
  z-score: -0.55 (inactive)
[12]
  composite z-score: 0.495
[13]
  z-score: 26.8 (active)
[14]
  z-score: 16.8 (active)
[15]
  z-score: 1.76 (inactive)
[16]
  z-score: 2.33 (inactive)
[17]
  z-score: 0.166
[18]
  z-score: -1.2 (inactive)
[19]
  z-score: 1.25 (inactive)
[20]
  z-score: 0.841

## Cc1ccc([C@@H]2CC=C(C(=O)O)[C@H](c3ccccc3)N2S(=O)(=O)c2ccc(C)cc2)cc1
[1]
  composite z-score: 0.382
[2]
  z-score: -0.385 (inactive)
[3]
  z-score: 0.134 (inactive)
[4]
  z-score: 0.332 (inactive)
[5]
  z-score: -0.311 (inactive)
[6]
  composite z-score: 1.77
[7]
  composite z-score: 0.277
[8]
  composite z-score: 0.385
[9]
  composite z-score: 0.528
[10]
  composite z-score: 0.157
[11]
  z-score: -1.17 (inactive)
[12]
  composite z-score: 1
[13]
  z-score: 1.83 (inactive)
[14]
  z-score: 0.929 (inactive)
[15]
  z-score: 0.692 (inactive)
[16]
  z-score: 0.708 (inactive)
[17]
  z-score: -0.256
[18]
  z-score: 0.489 (inactive)
[19]
  z-score: -1.2 (inactive)
[20]
  z-score: -0.96

## C=C(C(=O)CC[C@H](OC(=O)c1ccccc1-c1ccccc1C(=O)O)c1ccc(CO)o1)C(C)C
[1]
  composite z-score: 0.416
[2]
  z-score: 0.559 (inactive)
[3]
  z-score: -1.11 (inactive)
[4]
  z-score: 0.406 (inactive)
[5]
  z-score: 2.42 (inactive)
[6]
  composite z-score: 0.194
[7]
  composite z-score: -0.0933
[8]
  composite z-score: 0.427
[9]
  composite z-score: 0.669
[10]
  composite z-score: 1.71
[11]
  z-score: -0.748 (inactive)
[12]
  composite z-score: 0.0026
[13]
  z-score: 2.22 (inactive)
[14]
  z-score: 0.36 (inactive)
[15]
  z-score: 1.19 (inactive)
[16]
  z-score: 0.233 (inactive)
[17]
  z-score: 0.124
[18]
  z-score: -0.162 (inactive)
[19]
  z-score: -0.621 (inactive)
[20]
  z-score: -0.867

## COC(=O)[C@@]1(Cc2ccccc2N=[N+]=[N-])N=C(c2ccc(OCCCO)cc2)O[C@H]1c1ccccc1CN=[N+]=[N-]
[1]
  composite z-score: 0.171
[2]
  z-score: -5.31 (inactive)
[3]
  z-score: 1.18 (inactive)
[4]
  z-score: 3.33 (inactive)
[5]
  z-score: -0.412 (inactive)
[6]
  composite z-score: -0.46
[7]
  composite z-score: -0.0102
[8]
  composite z-score: -0.181
[9]
  composite z-score: -0.303
[10]
  composite z-score: 0.144
[11]
  z-score: 0.383 (inactive)
[12]
  composite z-score: 0.191
[13]
  z-score: 22.3 (active)
[14]
  z-score: 8.71 (active)
[15]
  z-score: 0.12 (inactive)
[16]
  z-score: 3.46 (inactive)
[17]
  z-score: 0.575
[18]
  z-score: -1.84 (inactive)
[19]
  z-score: 0.483 (inactive)
[20]
  z-score: -0.961
